Experimental data published in PubChem BioAssay (NCATS).
Inconclusive results are not listed. The source made the active and inactive calls. Unless noted, calls come from the whole dose curve; as a rule, active = well fitted curve in the direction sought with a large enough effect; inconclusive = small, poorly fitted or top-dose-only effect, or another doubt; inactive = no such curve, though single readings can be large; an effect the other way counts as inactive or inconclusive.

Legend:
[1] = High Content Imaging Cell-Based qHTS for Inhibitors of the mTORC1 Signaling Pathway in MEF (Tsc2-/-, p53-/-) Cells (AID 2666);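 note: percent of cells scored positive for phospho-rpS6 Ser235/236 immunostaining by imaging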
In short: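 Inhibition of rpS6 phosphorylation is measured by immunofluorescence imaging in empty-vector Tsc2-/-, p53-/- mouse embryonic fibroblasts after 24 hrs compound exposure at 37 degree Celsius. Results are reported as % positive cells per well.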

[2] = High Content Imaging Cell-Based qHTS for Inhibitors of the mTORC1 Signaling Pathway in MEF Cells (AID 2667);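 note: Tsc2-/- p53-/- MEFs stably re-expressing wild-type Tsc2 exposed 24 h; series mostly up to about 38 µM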
In short: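 Fixed-cell imaging of phospho-S6 (Ser235/236, Alexa-488) after 24 hrs of compound treatment at 37 degree Celsius. Signal was normalized to Hoechst, and thresholds from the highest and lowest wells split cells into % active versus % non-active.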

[3] = Cytometry Cell-Based qHTS for Inhibitors of the mTORC1 Signaling Pathway in MEF cells (AID 2668);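 note: Tsc2-/- p53-/- mouse embryonic fibroblasts stably re-expressing wild-type Tsc2; percent cells positive for phospho-rpS6 Ser235/236 relative to propidium iodide stain; series mostly up to about 38 µM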
In short: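 MEFs (Tsc2-/-, p53-/- stably expressing WT Tsc2) treated 24 h at 37 degree Celsius, fixed, stained with Alexa-488 anti-phospho-rpS6 Ser235/236 and propidium iodide; Acumen laser scanning. Reported as % positive cells, phospho-S6 normalized to PI.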

[4] = target: Ubiquitin carboxyl-terminal hydrolase 2 (Homo sapiens) (UniProt O75604); test: qHTS Validation Assay for Inhibitors of Ubiquitin-specific Protease USP2a Using CHOP2 as the Reporter (AID 463106)
In short: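 Inhibition is expressed relative to NEM as the full-inhibition control, with concentration-response curves classed by fit quality, magnitude and activity. Enzyme (USP2 core, 10nM) meets 25nM Ub-CHOP2 after compound preincubation; readings are taken at 60min.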

[5] = target: DNA polymerase III PolC-type (Bacillus subtilis (strain 168)) (UniProt P13267); test: qHTS Validation Assay for the Inhibitors of DNA Replication in Gram-Positive Bacteria (AID 485295);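 note: PicoGreen fluorescence of double-stranded DNA made on primed circular M13 template; series mostly up to about 57 µM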
In short: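 Reconstituted B. subtilis Pol III holoenzyme (PolC, beta clamp, SSB, primase) preincubated with compound, then M13Gori single-stranded circular template with dNTPs/NTPs added; room temperature reaction. Stopped with EDTA/PicoGreen; dsDNA fluorescence read, EDTA as full-inhibition control.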

[6] = target: Tumor susceptibility gene 101 protein (Homo sapiens) (UniProt Q99816); test: qHTS Validation Assay for Iinhibitors of HIV-1 Budding by Blocking the Interaction of PTAP/TSG101 (AID 485342; calls by dose curve)
In short: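 Tsg101 binding domain (10 uM) with FITC-labeled PTAP peptide (50 nM) in HEPES pH 7.5 buffer, 20 min at r.t. with compounds. Binding measured by fluorescence polarization.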

[7] = qHTS Validation Assay to Find Inhibitors of Chronic Active B-Cell Receptor Signaling (AID 485345; active = well fitted curve in the direction sought with a large enough effect in the main read-out, with a control signal flat, not every such curve was filed as active)
In short: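 TMD8 ABC-DLBCL cells with dox-inducible green luciferase–IκBα fusion and red native luciferase; compounds 46 uM–3 nM, 4 h at 37C with doxycycline in 0.5% FBS IMDM. Green/red ratio normalized to basal and 10 uM MG-132.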

[8] = target: Beta-2 adrenergic receptor (Homo sapiens) (UniProt P07550); test: qHTS validation assay of beta-arrestin-biased ligands of beta2-adrenergic receptor (AID 485366)
In short: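 Screening used a titration range of up to 46 microM in a beta-arrestin recruitment Tango luciferase assay. Cells in 1% FBS medium were treated 18 hr at 37 degrees C, and luminescence was normalized to %Activity.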

[9] = Validation screen for small molecules that induce DNA re-replication in MCF 10A normal breast cells (AID 463097); note: nearly all actives have a fitted effect of over 60% in size
In short: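 MCF 10A cells exposed to compound 48 hr at 37 C, 5% CO2, then Hoechst-stained 40 min. Laser-scanning imaging of nuclear DNA content (405 nm ex, 500-530 nm em); re-replication scored as rise in nuclei with elevated fluorescence intensity.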

[10] = target: ATP-dependent 6-phosphofructokinase (Trypanosoma brucei brucei) (UniProt O15648); test: qHTS Validation Assay to Find Inhibitors of T. brucei phosphofructokinase (AID 485368); conditions: outcome: dose series up to 57.5 µM
In short: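 PFK-generated ADP was measured after 45 min at room temperature using ADP-Glo. The reaction contained 0.5 mM F6P and 0.1 mM ATP.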

Measured: Potency

Sequence of ATP-dependent 6-phosphofructokinase (Trypanosoma brucei brucei) (O15648 whole entry, looked up): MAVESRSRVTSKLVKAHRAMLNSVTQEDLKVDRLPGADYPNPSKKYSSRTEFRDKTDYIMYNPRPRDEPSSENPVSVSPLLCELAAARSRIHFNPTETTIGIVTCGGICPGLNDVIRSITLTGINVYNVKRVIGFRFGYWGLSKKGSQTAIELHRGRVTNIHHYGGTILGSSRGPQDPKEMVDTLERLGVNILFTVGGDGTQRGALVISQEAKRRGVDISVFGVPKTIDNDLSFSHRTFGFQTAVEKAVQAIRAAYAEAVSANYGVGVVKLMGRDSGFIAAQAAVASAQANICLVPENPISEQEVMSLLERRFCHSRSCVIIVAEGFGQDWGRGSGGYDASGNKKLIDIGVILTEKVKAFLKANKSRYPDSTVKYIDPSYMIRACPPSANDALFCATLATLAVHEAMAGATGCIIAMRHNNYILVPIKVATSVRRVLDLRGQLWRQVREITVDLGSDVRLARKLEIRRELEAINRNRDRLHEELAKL
Sequence of Ubiquitin carboxyl-terminal hydrolase 2 (Homo sapiens) (O75604 whole entry, looked up): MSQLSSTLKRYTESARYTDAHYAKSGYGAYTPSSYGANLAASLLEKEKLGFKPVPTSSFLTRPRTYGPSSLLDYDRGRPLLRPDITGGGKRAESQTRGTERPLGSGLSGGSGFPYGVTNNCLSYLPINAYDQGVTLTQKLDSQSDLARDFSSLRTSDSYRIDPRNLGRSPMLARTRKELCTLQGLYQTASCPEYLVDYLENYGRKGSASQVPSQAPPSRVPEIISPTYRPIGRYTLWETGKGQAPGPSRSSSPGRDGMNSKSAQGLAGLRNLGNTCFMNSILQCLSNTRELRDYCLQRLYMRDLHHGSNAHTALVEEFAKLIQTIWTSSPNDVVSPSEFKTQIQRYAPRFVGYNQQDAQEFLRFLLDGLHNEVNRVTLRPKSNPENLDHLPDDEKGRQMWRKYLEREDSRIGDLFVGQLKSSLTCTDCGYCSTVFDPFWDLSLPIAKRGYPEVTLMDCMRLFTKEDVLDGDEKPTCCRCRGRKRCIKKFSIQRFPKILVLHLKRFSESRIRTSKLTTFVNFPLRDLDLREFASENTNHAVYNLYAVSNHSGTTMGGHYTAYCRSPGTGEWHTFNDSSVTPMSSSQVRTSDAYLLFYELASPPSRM
Sequence of Tumor susceptibility gene 101 protein (Homo sapiens) (Q99816 whole entry, looked up, the tested form may be a part): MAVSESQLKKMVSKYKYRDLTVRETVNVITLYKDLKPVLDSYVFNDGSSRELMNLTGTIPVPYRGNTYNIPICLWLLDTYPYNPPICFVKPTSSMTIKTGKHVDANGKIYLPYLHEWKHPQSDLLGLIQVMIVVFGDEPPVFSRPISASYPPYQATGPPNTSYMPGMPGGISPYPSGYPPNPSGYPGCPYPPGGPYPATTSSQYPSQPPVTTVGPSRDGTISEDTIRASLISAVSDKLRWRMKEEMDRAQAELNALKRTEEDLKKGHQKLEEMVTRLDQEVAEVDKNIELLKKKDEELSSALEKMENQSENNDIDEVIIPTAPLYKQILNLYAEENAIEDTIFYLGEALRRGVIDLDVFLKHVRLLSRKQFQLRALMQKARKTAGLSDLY
Sequence of Beta-2 adrenergic receptor (Homo sapiens) (P07550 whole entry, looked up): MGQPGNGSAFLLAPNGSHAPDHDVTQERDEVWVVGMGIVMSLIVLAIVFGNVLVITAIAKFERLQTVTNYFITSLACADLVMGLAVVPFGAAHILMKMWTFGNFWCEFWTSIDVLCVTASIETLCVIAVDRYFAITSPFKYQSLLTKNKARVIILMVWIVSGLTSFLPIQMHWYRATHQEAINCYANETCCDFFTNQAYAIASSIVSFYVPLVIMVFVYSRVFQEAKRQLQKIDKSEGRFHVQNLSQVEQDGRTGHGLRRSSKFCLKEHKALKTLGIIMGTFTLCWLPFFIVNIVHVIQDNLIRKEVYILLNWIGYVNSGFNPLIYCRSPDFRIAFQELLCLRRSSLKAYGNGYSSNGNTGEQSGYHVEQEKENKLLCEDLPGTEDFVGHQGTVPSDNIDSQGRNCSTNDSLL
Sequence of DNA polymerase III PolC-type (Bacillus subtilis (strain 168)) (P13267 whole entry, looked up): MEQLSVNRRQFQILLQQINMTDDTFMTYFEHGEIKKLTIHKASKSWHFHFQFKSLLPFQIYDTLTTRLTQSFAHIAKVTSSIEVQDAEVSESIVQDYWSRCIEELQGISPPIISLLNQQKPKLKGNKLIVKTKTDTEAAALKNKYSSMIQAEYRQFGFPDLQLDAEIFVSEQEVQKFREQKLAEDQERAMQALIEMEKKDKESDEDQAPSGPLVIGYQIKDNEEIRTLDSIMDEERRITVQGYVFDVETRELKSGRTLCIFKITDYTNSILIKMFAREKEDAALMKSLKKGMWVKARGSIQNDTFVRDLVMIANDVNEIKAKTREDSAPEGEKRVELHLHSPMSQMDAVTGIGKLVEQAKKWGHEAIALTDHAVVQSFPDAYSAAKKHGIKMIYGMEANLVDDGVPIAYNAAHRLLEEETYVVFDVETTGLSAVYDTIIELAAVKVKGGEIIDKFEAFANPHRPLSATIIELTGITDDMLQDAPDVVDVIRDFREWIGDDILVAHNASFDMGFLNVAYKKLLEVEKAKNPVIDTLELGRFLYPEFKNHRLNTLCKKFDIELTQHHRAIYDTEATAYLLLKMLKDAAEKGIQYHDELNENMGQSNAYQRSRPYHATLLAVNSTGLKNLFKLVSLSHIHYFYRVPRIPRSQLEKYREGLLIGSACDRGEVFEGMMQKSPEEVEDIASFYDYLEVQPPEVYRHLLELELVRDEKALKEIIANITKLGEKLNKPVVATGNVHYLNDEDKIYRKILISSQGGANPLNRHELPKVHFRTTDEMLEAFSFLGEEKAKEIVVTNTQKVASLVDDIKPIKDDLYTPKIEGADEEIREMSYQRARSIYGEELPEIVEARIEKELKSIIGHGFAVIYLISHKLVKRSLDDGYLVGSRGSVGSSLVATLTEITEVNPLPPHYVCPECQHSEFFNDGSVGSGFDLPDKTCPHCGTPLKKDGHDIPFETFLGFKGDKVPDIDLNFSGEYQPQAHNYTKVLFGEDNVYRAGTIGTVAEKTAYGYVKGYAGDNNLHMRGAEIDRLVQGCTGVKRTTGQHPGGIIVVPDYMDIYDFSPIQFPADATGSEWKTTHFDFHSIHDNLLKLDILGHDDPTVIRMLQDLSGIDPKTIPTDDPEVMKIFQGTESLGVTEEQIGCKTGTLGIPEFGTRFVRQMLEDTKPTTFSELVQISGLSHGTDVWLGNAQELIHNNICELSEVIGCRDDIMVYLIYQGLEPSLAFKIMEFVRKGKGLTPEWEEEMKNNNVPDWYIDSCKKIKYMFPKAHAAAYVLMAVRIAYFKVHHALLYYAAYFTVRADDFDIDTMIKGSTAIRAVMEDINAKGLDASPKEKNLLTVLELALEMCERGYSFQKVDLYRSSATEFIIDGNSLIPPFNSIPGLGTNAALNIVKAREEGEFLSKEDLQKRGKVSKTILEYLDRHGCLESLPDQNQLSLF

CC(=O)[C@@]1(O)CC[C@H]2[C@@H]3CCC4=CC(=O)CC[C@]4(C)[C@H]3CC[C@@]21C
not listed: [9] | [10]
inactive: all other assays above

O=C1CC2(CCCC2)CC(=O)N1CCCCN1CCN(c2ncccn2)CC1
not listed: [6] | [10]
inactive: all other assays above

NC(=O)c1cn(Cc2c(F)cccc2F)nn1
not listed: [9] | [10]
inactive: all other assays above

CCCN(CCC)CCc1cccc2c1CC(=O)N2
not listed: [6] | [10]
inactive: all other assays above

COC(=O)[C@@H](N)Cc1ccc(O)c(O)c1
not listed: [6]
inactive: all other assays above

NS(=O)(=O)c1cc2c(cc1Cl)NC(C1CC3C=CC1C3)NS2(=O)=O (stereo unspecified)
not listed: [6] | [10]
inactive: all other assays above

COc1cc(Cc2cnc(N)nc2N)cc(OC)c1OC
not listed: [6] | [8]
inactive: all other assays above

C[N+](C)(C)CCCCCCCCCC[N+](C)(C)C
not listed: [5]
inactive: all other assays above

O=C(O)CP(=O)(O)O
not listed: [5] | [6]
inactive: all other assays above

Cc1ccc(S(=O)(=O)NC(=O)NN2CCCCCC2)cc1
not listed: [6] | [10]
inactive: all other assays above

CCCN(CCC)C(=O)C(CCC(=O)O)NC(=O)c1ccccc1 (stereo unspecified)
not listed: [6]
inactive: all other assays above

c1cnc(N2CCN(Cc3ccc4c(c3)OCO4)CC2)nc1
not listed: [6] | [10]
inactive: all other assays above

CN1CCN(CC(=O)N2c3ccccc3C(=O)Nc3cccnc32)CC1
not listed: [9] | [10]
inactive: all other assays above

COc1ccc(CCN(C)CCCC(C#N)(c2cc(OC)c(OC)c(OC)c2)C(C)C)cc1OC (stereo unspecified)
not listed: [7]
inactive: all other assays above

CCCOc1ccccc1-c1nc2n[nH]nc2c(=O)[nH]1
not listed: [6]
inactive: all other assays above

FC(F)(F)c1ccccc1-n1ccnc1
not listed: [6] | [10]
inactive: all other assays above

Cc1nnc(SCC2=C(C(=O)O)N3C(=O)[C@@H](NC(=O)Cn4cnnn4)[C@H]3SC2)s1
not listed: [4] | [10]
inactive: all other assays above
